A number with no mark means an inactive call. Inconclusive results are not listed. Activity calls are given as the source filed them. Unless noted, calls come from the whole dose curve; as a rule, active = well fitted curve in the direction sought with a large enough effect in the repeat runs; inconclusive = weak or mixed curves; inactive = no such curve, though single readings can be large; an effect the other way counts as inactive or inconclusive.

In test [1] the target is Thyrotropin receptor (Homo sapiens) (UniProt P16473). Nature of the test: qHTS assay to identify small molecule antagonists of the thyroid stimulating hormone receptor (TSHR) signaling pathway (AID 1259385; calls by dose curve; note: % is set by controls: 0 for no effect and ±100 for the full control effect; nearly all actives have a fitted effect of over 20% in size). The gist of the method: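 TSHR-HEK293 cells were plated and held 18 h at 37C/5% CO2, then given compound plus Ro20-1724 and stimulated with TSH at 1.5 ng/mL final. After 30 min at room temperature, cAMP was detected with cAMP-d2/anti-cAMP-cryptate (1 h) by fluorescence.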
Thyrotropin receptor (Homo sapiens), sequence (P16473 whole entry, looked up): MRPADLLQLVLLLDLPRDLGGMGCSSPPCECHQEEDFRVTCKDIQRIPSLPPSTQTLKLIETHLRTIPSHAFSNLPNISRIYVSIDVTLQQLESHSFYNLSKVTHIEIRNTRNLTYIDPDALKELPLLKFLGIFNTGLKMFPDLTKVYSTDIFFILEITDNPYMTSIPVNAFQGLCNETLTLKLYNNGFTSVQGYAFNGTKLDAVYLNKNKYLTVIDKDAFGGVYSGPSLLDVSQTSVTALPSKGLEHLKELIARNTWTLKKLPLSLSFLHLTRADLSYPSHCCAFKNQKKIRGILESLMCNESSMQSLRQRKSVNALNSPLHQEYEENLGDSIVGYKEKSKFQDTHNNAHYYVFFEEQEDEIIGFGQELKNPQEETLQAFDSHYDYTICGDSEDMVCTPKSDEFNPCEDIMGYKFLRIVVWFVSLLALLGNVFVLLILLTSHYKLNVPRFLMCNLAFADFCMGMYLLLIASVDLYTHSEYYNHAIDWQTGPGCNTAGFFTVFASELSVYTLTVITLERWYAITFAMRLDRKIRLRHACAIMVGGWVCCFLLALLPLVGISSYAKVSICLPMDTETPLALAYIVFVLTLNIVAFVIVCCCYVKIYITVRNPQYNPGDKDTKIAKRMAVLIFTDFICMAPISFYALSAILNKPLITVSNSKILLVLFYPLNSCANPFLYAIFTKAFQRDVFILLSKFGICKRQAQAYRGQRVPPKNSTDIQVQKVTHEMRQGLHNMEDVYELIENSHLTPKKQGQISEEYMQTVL
For orientation: Quantitative high-throughput screening tests each substance at several concentrations.

Test [2] can be described thus: qHTS assay to identify small molecule agonists of the estrogen receptor alpha (ER-alpha) signaling pathway in the presence of an antagonist - cell viability counter screen (AID 1259386).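 Note: series mostly up to about 92 µM; cells exposed to compounds for 22 h at 37 °C before the viability read; % is set by controls: 0 for no effect and ±100 for the full control effect; nearly all actives have a fitted effect of over 30% in size.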 Summed up: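 ICI-182,780 at 10.0nM final accompanies the compound titration (15 concentrations, 22hr, 37C) on VM7Luc4E2 cells. The CellTiter-Fluor fluorescence readout runs in the same wells as the luciferase assay.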

Test [3] addresses Progesterone receptor (Homo sapiens) (UniProt P06401). Nature of the test: qHTS assay to identify small molecule agonists of the progesterone receptor (PR) signaling pathway (AID 1346784; calls by dose curve; note: % is set by controls: 0 for no effect and ±100 for the full control effect; nearly all actives have a fitted effect of over 30% in size). Summed up: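 Agonist qHTS: compounds pinned onto 3,000 PR-UAS-bla HEK 293T cells per well in charcoal-stripped serum medium, 16hr at 37C, then beta-lactamase activity measured by LiveBLAzer FRET fluorescence after 2 hours at room temperature.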

Test [4] is described as follows: qHTS assay to identify small molecule agonists of the progesterone receptor (PR) signaling pathway - cell viability counter screen (AID 1346799; calls by dose curve; note: nearly all actives have a fitted effect of over 45% in size; note: potency is the fitted concentration of half-maximal effect). The gist of the method:
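Cytotoxicity measured by CellTiter-Glo luminescence (30 min, RT) in the same wells as the PR beta-lactamase agonist read. Those HEK293T cells had 16 h compound treatment at 37 C in 2% charcoal-stripped FBS medium.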

Test [5] in a line: qHTS assay to identify small molecule antagonists of the TGF-beta/Smad signaling pathway - cell viability counter screen (AID 1346824). Note: % is set by controls: 0 for no effect and ±100 for the full control effect; nearly all actives have a fitted effect of over 50% in size. Summed up:
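SBE-bla HEK 293T cells were plated overnight at 37 C, then given compounds in DMSO plus TGF-beta1 (added as 0.25 ng/mL solution) for 5 hr. After the bla read, CellTiter-Glo was added to the same wells and luminescence read after 30 min at room temperature.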

Test [6] in a line: qHTS assay to identify small molecule agonists of the TGF-beta/Smad signaling pathway - cell viability counter screen (AID 1346829). Note: top concentration of the series differs between compounds; % is set by controls: 0 for no effect and ±100 for the full control effect; nearly all actives have a fitted effect of over 45% in size. Summed up: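 Here the cytotoxicity of library compounds is measured in SBE-bla HEK 293T cells treated for 5 hr, using CellTiter-Glo added to wells already read for the beta-lactamase reporter.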
A short description of test [7]: qHTS assay to identify small molecule agonists of the TGF-beta/Smad signaling pathway (AID 1346859; active = well fitted activation curve with a large enough effect in the signal ratio in the repeat runs, not every such curve was filed as active; the % refers to the signal ratio; note: series mostly up to about 77 µM; % is set by controls: 0 for no effect and ±100 for the full control effect). Summed up: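 Fluorescence (ex 405 nm; em 460 and 530 nm) was read 2 h after LiveBLAzer FRET substrate at RT. The preceding compound treatment of overnight-plated SBE-bla HEK293T cells lasted 5 h at 37 C.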
Test [8] in a line: Caspase-3/7 induction in HepG2 cells by small molecules, qHTS assay (AID 1346978). Note: % is set by controls: 0 for no effect and ±100 for the full control effect; nearly all actives have a fitted effect of over 15% in size. The gist of the method:
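Wild-type HepG2 cells (2,000/well) were settled 5 h at 37 C, 5% CO2, then exposed to compounds in DMSO for 17 h. Caspase-3/7 activity was read by luminescence 30 min after adding Caspase-Glo 3/7 reagent at room temperature.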

The nature of test [9]: Caspase-3/7 induction in CHO-K1 cells by small molecules, qHTS assay (AID 1346980). Note: % is set by controls: 0 for no effect and ±100 for the full control effect; nearly all actives have a fitted effect of over 15% in size. Summed up:
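Wild-type cells were seeded at 1,500 per well and settled 5 hr at 37 C, 5% CO2, then exposed to DMSO-dissolved compounds for 17 hr. Caspase-Glo 3/7 reagent was added, and luminescence was read after 30min at room temperature.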

Test [10] addresses Progesterone receptor (Homo sapiens) (UniProt P06401). As to the kind of experiment: qHTS assay to identify small molecule antagonists of the progesterone receptor (PR) signaling pathway (AID 1346795; active = well fitted inhibition curve with a large enough effect in the signal ratio in the repeat runs, not every such curve was filed as active; the % refers to the signal ratio; note: potency is the fitted concentration of half-maximal effect). The gist of the method: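 Antagonist mode with agonist R5020 at 1 nM final and 16 hr incubation at 37C. Reporter was beta-lactamase driven by UAS in HEK293T (PR-UAS-bla), 2% charcoal-stripped serum; signal from LiveBLAzer FRET substrate, 2 hr at room temperature.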

Test [11] deals with Thyrotropin-releasing hormone receptor (Homo sapiens) (UniProt P34981). As to the kind of experiment: qHTS assay to identify small molecule antagonists of the thyrotropin-releasing hormone receptor (TRHR) signaling pathway (AID 1346877; active = well fitted inhibition curve with a large enough effect in the repeat runs, not every such curve was filed as active; note: series mostly up to about 51 µM; % is set by controls: 0 for no effect and ±100 for the full control effect). The gist of the method:
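Screening used HEK293 cells engineered with TRHR, with a brief 5 min room-temperature compound exposure preceding addition of TRH to 1 nM. The read-out was kinetic calcium-dye fluorescence, concentration-response from 15 doses in triplicate.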

For test [12] the target is unchanged. Nature of the test: qHTS assay to identify small molecule agonists of the thyrotropin-releasing hormone receptor (TRHR) signaling pathway (AID 1346891; calls by dose curve; note: series mostly up to about 58 µM; % is set by controls: 0 for no effect and ±100 for the full control effect). The gist of the method: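 Agonist-mode intracellular calcium readout: kinetic fluorescence over 3 min at 1 s intervals after compound addition to TRHR-HEK293 cells (18 h seeded, 2 h dye-loaded at 37 C). Fifteen concentrations, triplicates.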

Test [13] is described as follows: Human pregnane X receptor (PXR) small molecule agonists, qHTS cell viability counter screen (AID 1346977). Note: % is set by controls: 0 for no effect and ±100 for the full control effect; nearly all actives have a fitted effect of over 50% in size. Summed up:
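Same-well viability read: CellTiter-Fluor added after 23 hr compound exposure, fluorescence measured 1 hr later. Cells were PXR-Luc HepG2 seeded at 2,000/well in 5% charcoal-stripped FBS medium, rested 5 hr before dosing at 37 C.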

The nature of test [14]: Caspase-3/7 induction in CHO-K1 cells by small molecules, qHTS cell viability counter screen (AID 1346979). Note: % is set by controls: 0 for no effect and ±100 for the full control effect; nearly all actives have a fitted effect of over 35% in size. Summed up:
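Cytotoxicity counter screen: CellTiter-Fluor added to compound-treated wild-type CHO-K1 cells at 16 h (37C, 5% CO2), fluorescence measured 1 h later; same wells as caspase-3/7 measurement.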

The nature of test [15]: Caspase-3/7 induction in HepG2 cells by small molecules, qHTS cell viability counter screen (AID 1346981). Note: series mostly up to about 92 µM; % is set by controls: 0 for no effect and ±100 for the full control effect; nearly all actives have a fitted effect of over 30% in size. The gist of the method: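 Multiplexed with the caspase-3/7 assay: HepG2 cells, 16 hr compound treatment, CellTiter-Fluor viability detection by fluorescence.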
For test [16], the target named is Nuclear receptor subfamily 1 group I member 2 (Homo sapiens) (UniProt O75469). As to the kind of experiment: Human pregnane X receptor (PXR) small molecule agonists, qHTS assay (AID 1346982). For activation: % is set by controls: 0 for no effect and ±100 for the full control effect. Note: nearly all actives have a fitted effect of over 35% in size. Note: potency is the fitted concentration of half-maximal effect. The gist of the method:
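We seeded PXR-Luc HepG2 cells in assay medium containing 5% charcoal-stripped FBS, added compounds 5 hr later, incubated 24 hr, and read luminescence with ONE-Glo reagent.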

Test [17] is described as follows: qHTS assay to identify small molecule antagonists of the progesterone receptor (PR) signaling pathway - cell viability counter screen (AID 1346798). Note: nearly all actives have a fitted effect of over 50% in size. Note: potency is the fitted concentration of half-maximal effect. The gist of the method:
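Cytotoxicity read as CellTiter-Glo luminescence (30 min, room temperature) in the same wells as the beta-lactamase readout. HEK293T PR-UAS-bla cells in charcoal-stripped 2% FBS received compound and R5020, then 16 h at 37C, 5% CO2.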

The target of test [18] is Nuclear receptor subfamily 1 group I member 2 (Rattus norvegicus) (UniProt Q9R1A7). As to the kind of experiment: Rat pregnane X receptor (rPXR) activation by small molecules, qHTS assay (AID 1346983). Note: nearly all actives have a fitted effect of over 20% in size. Note: potency is the fitted concentration of half-maximal effect. The conditions noted are these: rPXR luciferase reporter cells, One-Glo luminescence, 24 h; max activation: stronger effect = higher value. The gist of the method:
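Cell-based rPXR luciferase reporter assay, 2,000 cells per well, rested 5hr at 37 C before compound addition in DMSO, then 24 hr at 37 C. One-Glo reagent was added and luminescence read after 30 min at room temperature.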

Test [19] concerns the target Nuclear receptor subfamily 1 group I member 2 (Homo sapiens) (UniProt O75469). As to the kind of experiment: CYP3A4 induction through human pregnane X receptor (PXR) by small molecules, qHTS assay (AID 1346984). Note: % is set by controls: 0 for no effect and ±100 for the full control effect; nearly all actives have a fitted effect of over 40% in size. The gist of the method: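 qHTS, concentration-response format: HepG2 DPX-2 line, PXR/CYP3A4-luc. Exposure 24 h, 37C. Substrate Luciferin-IPA 3uM final, 3 h. Detection One-Glo, 30 min RT.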

For test [20] the target is unchanged. As to the kind of experiment: Human pregnane X receptor (PXR) activation by small molecules, qHTS assay (AID 1346985). Note: % is set by controls: 0 for no effect and ±100 for the full control effect; nearly all actives have a fitted effect of over 40% in size. The gist of the method:
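DPX-2 cells (HepG2 co-transfected with a PXR response element and a CYP3A4-promoter luciferase construct) were seeded at 2,000 per well, rested 5 hr at 37C, then exposed to DMSO-dissolved compounds for 24 hr. Activation was read as luciferase luminescence.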

Thyrotropin-releasing hormone receptor (Homo sapiens), sequence (P34981 whole entry, looked up): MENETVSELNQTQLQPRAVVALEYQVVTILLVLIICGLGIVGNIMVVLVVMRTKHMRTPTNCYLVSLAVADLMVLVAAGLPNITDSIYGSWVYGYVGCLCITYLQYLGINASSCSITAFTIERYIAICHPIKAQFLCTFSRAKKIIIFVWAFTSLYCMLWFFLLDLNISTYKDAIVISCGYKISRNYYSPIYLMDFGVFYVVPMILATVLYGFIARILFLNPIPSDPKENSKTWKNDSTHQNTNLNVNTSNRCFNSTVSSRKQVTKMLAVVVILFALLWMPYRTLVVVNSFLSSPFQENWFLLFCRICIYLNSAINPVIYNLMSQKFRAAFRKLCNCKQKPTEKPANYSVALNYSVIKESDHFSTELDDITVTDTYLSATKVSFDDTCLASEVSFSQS
Nuclear receptor subfamily 1 group I member 2 (Homo sapiens), sequence (O75469 whole entry, looked up): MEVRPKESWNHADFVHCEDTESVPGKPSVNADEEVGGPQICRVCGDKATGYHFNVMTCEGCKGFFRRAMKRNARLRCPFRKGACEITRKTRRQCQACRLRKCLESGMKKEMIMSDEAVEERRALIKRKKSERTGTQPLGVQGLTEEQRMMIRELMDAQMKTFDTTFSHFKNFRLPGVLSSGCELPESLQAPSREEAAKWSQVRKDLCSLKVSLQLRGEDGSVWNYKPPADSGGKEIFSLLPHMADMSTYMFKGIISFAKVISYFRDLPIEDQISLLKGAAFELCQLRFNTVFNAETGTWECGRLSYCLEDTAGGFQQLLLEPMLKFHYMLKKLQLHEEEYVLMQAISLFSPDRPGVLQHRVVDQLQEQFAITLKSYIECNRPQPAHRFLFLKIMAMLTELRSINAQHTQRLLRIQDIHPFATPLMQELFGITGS
Progesterone receptor (Homo sapiens), sequence (P06401 whole entry, looked up): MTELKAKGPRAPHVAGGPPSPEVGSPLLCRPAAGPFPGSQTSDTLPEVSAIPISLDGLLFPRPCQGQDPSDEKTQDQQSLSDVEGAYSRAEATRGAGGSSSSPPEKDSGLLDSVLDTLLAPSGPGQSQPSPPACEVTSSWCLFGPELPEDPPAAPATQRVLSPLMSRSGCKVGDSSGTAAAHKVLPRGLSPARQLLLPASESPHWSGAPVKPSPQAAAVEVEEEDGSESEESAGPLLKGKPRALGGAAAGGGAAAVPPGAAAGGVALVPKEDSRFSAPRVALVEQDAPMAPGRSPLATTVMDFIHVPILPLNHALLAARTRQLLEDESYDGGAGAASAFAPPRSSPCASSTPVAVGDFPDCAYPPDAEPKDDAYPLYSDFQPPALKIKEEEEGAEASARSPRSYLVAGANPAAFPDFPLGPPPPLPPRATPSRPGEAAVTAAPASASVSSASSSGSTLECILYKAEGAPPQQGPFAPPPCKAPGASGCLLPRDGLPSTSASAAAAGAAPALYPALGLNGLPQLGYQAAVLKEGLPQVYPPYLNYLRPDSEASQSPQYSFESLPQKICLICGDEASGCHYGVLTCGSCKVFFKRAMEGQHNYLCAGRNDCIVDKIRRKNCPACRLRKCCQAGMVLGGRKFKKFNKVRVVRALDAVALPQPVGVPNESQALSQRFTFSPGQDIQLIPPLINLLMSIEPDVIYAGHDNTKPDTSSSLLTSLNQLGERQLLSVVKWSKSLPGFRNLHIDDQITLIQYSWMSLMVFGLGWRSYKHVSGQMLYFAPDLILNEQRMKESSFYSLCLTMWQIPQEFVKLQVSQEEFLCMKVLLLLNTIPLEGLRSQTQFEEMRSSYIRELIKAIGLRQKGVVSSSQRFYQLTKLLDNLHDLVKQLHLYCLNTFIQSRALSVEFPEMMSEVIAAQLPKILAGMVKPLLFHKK
Nuclear receptor subfamily 1 group I member 2 (Rattus norvegicus), sequence (Q9R1A7 whole entry, looked up): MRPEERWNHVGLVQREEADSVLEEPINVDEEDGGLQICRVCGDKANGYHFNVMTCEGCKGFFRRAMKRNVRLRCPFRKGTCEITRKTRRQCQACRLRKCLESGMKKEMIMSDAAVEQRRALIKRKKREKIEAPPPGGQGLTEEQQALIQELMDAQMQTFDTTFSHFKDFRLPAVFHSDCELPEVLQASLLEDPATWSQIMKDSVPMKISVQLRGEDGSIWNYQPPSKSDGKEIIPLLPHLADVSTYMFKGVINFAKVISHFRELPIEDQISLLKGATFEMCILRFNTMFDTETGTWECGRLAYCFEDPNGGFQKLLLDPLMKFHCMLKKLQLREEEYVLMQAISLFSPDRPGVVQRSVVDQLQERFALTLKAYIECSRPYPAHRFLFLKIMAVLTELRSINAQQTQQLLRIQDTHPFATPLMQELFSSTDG

For `COc1ccccc1N1CCN(CC(O)COc2cccc3ccccc23)CC1` (stereo unspecified), the Potency entry in [1], in test [2], in [3], in test [5], in test [6] and in test [7] was “inactive” throughout. Further, the Potency entry in test [8] and in test [9] was “inactive” in each case. In addition, the Potency in test [4] is 33.5 µM (active).

`Cc1c(C)c2c(c(C)c1OC(=O)CCC(=O)OCCO)CC[C@@](C)(CCC[C@H](C)CCC[C@H](C)CCCC(C)C)O2`: the Potency entry in [1], in test [2], in [5], in test [7], in test [12] and in [13] was “inactive” in each case. For the same molecule, the Potency result in test [8], in test [14], in test [9], in [15] and in test [16] was “inactive” in each case. Also, the Potency in test [10] was 26.6 µM (active). Moreover, the result in test [11] was inactive.

In the case of `CCc1ccccc1`, the Potency result in test [1], in test [2], in test [17], in test [4], in test [5] and in test [6] was “inactive” throughout. Moreover, the Potency result in test [7], in test [12], in test [13], in test [8], in test [14] and in test [9] was “inactive” in each case. Also, the Potency entry in [15] and in test [16] was “inactive” each time. In addition, in test [11], the result was inactive.

Take `CO/N=C(/C(=O)N[C@@H]1C(=O)N2C(C(=O)O)=C(COC(N)=O)CS[C@H]12)c1ccco1`: the Potency result in test [1], in test [2], in [17], in test [4], in test [5] and in test [6] was “inactive” each time. Moreover, the Potency result in test [7], in [12], in [13], in [8], in test [14] and in test [9] was “inactive” in each case. Further, the Potency result in test [15] is “inactive”. Further, the outcome in test [11] was inactive. In test [18], the max activation was -0.884%.

Take `CCOC(=O)c1ccc(C#Cc2ccc3c(c2)C(C)(C)CCS3)nc1`: the Potency entry in [1], in [2], in test [5], in [6], in test [12] and in test [13] was “inactive” in each case. Besides, the Potency result in test [8], in [14], in [9], in test [15], in [19] and in [20] was “inactive” throughout. Moreover, the molecule was called inactive in [11]. The Potency in test [16] is 33.5 µM (active); in [18], 10 µM (active).

As for `C[C@@H](O)[C@H]1C(=O)N2C(C(=O)O)=C([C@H]3CCCO3)S[C@H]12`, the Potency entry in test [1], in test [2], in [17], in test [4], in test [5] and in test [6] was “inactive” throughout. Also, the Potency entry in test [7], in test [12], in test [13], in test [8], in [14] and in test [9] was “inactive” in each case. The Potency result in [15], in [16], in test [19] and in [20] was “inactive” in each case. Further, the result in test [11] was inactive. The max activation in test [18] was -4.46%.

`CC1=Nc2ccc3ccccc3c2C1(C)C`: the Potency result in test [1], in test [2], in [5], in test [6], in test [12] and in test [8] was “inactive” throughout. Also, the Potency result in test [9] was “inactive”. Further, the figures for the Potency in test [17], in test [4] and in [16] were 12.2 µM (active), 24.3 µM (active) and 30.6 µM (active), respectively. In addition, the molecule was classed as inactive in test [11].

Consider `CCC1(CO)COCOC1`, for which the Potency entry in test [1], in test [2], in test [3], in test [4], in test [5] and in test [6] was “inactive” in each case. Further, the Potency result in [7], in test [12], in test [13], in test [8], in test [14] and in [9] was “inactive” in each case. The Potency result in [15] and in [16] was “inactive” throughout. In addition, the result in test [11] was inactive.
